{
  "source": "PubChem BioAssay (EPA / NIEHS)",
  "note": "Activity calls are given as the source filed them. The calls were made as follows: active = hit-call score of the fitted dose curve at least 0.9, where 1 is the maximum; inactive = score below 0.9.",
  "data": [
    {"read-out": "Interleukin 6 (IL6), IL6 (gene 3569)", "test": "LTEA_HepaRG_IL6: Life Technologies and Expression Analysis (LTEA) Assay for Interleukin 6 (IL6) using HepaRG (AID 2283509)", "details": "mRNA level, 48 h; actives raise or lower the signal", "method_in_brief": "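Changes in IL6 mRNA, up or down relative to 0.5% DMSO controls, were derived from concentration-response curves in human HepaRG cells treated for 48 h at up to 100 uM, with ACTB, GAPDH and POLR2A as normalizers.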", "values": [
      {"smiles": "COCC(C)N(C(=O)CCl)c1c(C)csc1C", "note": "(stereo unspecified)", "AC50": "22.7 µM (active)"},
      {"smiles": "COC(=O)c1c(C(F)F)nc(C(F)(F)F)c(C2=NCCS2)c1CC(C)C", "outcome": "inactive"},
      {"smiles": "Cn1c(-c2ccccc2)cc(-c2ccccc2)[n+]1C", "outcome": "inactive"},
      {"smiles": "COC(=O)NS(=O)(=O)c1ccc(N)cc1", "outcome": "inactive"},
      {"smiles": "CC(C)Nc1nc(Cl)nc(NC(C)C)n1", "outcome": "inactive"},
      {"smiles": "COC(=O)NC(=S)Nc1ccccc1NC(=S)NC(=O)OC", "outcome": "inactive"},
      {"smiles": "Clc1cccc(C(Cl)(Cl)Cl)n1", "outcome": "inactive"},
      {"smiles": "COP(=S)(OC)Oc1ccc([N+](=O)[O-])c(C)c1", "outcome": "inactive"},
      {"smiles": "CCOP(=S)(OCC)Oc1nc(Cl)n(C(C)C)n1", "outcome": "inactive"},
      {"smiles": "COc1cc(Cl)c(OC)cc1Cl", "outcome": "inactive"},
      {"smiles": "CCCCC(O)(Cn1cncn1)c1ccc(Cl)cc1Cl", "note": "(stereo unspecified)", "AC50": "72 µM (active)"},
      {"smiles": "CNC(=O)N(C)c1nnc(C(C)(C)C)s1", "outcome": "inactive"},
      {"smiles": "O=C(Nc1ccccc1-c1ccc(Cl)cc1)c1cccnc1Cl", "outcome": "inactive"},
      {"smiles": "CCNC(=O)NC(=O)C(C#N)=NOC", "outcome": "inactive"},
      {"smiles": "CCN(CC)C(=O)C(C)Oc1cccc2ccccc12", "note": "(stereo unspecified)", "outcome": "inactive"},
      {"smiles": "CC1(C)CON(Cc2ccccc2Cl)C1=O", "outcome": "inactive"},
      {"smiles": "CCOc1nc(C(Cl)(Cl)Cl)ns1", "AC50": "15 µM (active)"},
      {"smiles": "CN=C=S", "outcome": "inactive"},
      {"smiles": "C=C(C)CN(CC)c1c([N+](=O)[O-])cc(C(F)(F)F)cc1[N+](=O)[O-]", "outcome": "inactive"},
      {"smiles": "Nc1c(Cl)c(Cl)nc(C(=O)O)c1Cl", "outcome": "inactive"},
      {"smiles": "CC1(C)C(C=C(Cl)Cl)C1C(=O)OC(C#N)c1cccc(Oc2ccccc2)c1", "note": "(stereo unspecified)", "outcome": "inactive"},
      {"smiles": "Cc1cnc(C2=NC(C)(C(C)C)C(=O)N2)c(C(=O)O)c1", "note": "(stereo unspecified)", "outcome": "inactive"},
      {"smiles": "CSC(=O)c1c(C(F)F)nc(C(F)(F)F)c(C(=O)SC)c1CC(C)C", "outcome": "inactive"},
      {"smiles": "CCOc1cc(C(C)(C)C)ccc1C1COC(c2c(F)cccc2F)=N1", "note": "(stereo unspecified)", "outcome": "inactive"},
      {"smiles": "COC(=O)N(C(=O)N1CO[C@@]2(C(=O)OC)Cc3cc(Cl)ccc3C2=N1)c1ccc(OC(F)(F)F)cc1", "outcome": "inactive"},
      {"smiles": "CC(C)N1C(=O)c2ccccc2NS1(=O)=O", "outcome": "inactive"},
      {"smiles": "CCCC(=NOCC)C1=C(O)CC(CC(C)SCC)CC1=O", "note": "(stereo unspecified)", "outcome": "inactive"},
      {"smiles": "C=CCOC(=O)C(C)(C)OC(=O)c1cc(-n2c(=O)cc(C(F)(F)F)n(C)c2=O)ccc1Cl", "outcome": "inactive"},
      {"smiles": "CC(C)Oc1cccc(NC(=O)c2ccccc2C(F)(F)F)c1", "outcome": "inactive"},
      {"smiles": "CC(C)NC(=O)N1CC(=O)N(c2cc(Cl)cc(Cl)c2)C1=O", "outcome": "inactive"},
      {"smiles": "CC(C)(C)C(=O)C(Oc1ccc(Cl)cc1)n1cncn1", "note": "(stereo unspecified)", "outcome": "inactive"},
      {"smiles": "CC1(C)CCC(=Cc2ccc(Cl)cc2)C1(O)Cn1cncn1", "note": "(stereo unspecified)", "outcome": "inactive"},
      {"smiles": "COCC(=O)N(c1c(C)cccc1C)C(C)C(=O)OC", "note": "(stereo unspecified)", "outcome": "inactive"},
      {"smiles": "CCOc1nc(F)cc2nc(S(=O)(=O)Nc3c(Cl)cccc3Cl)nn12", "AC50": "29.8 µM (active)"},
      {"smiles": "COP(=O)(OC)O/C(C)=C/C(=O)N(C)C", "outcome": "inactive"},
      {"smiles": "CC(C)N1C(=O)N(c2ccccc2)CSC1=NC(C)(C)C", "AC50": "77.1 µM (active)"}
    ]}
  ]
}
